In PubChem BioAssay AID1259415 (National Center for Advancing Translational Sciences (NCATS), 2018):
Among all 410,000 compounds or so, about 18,000 (4.4%) were called active. Roughly 7% stayed inconclusive and do not appear here. The entries come from a sample that favours actives as a whole. Unmarked numbers belong to inactive results. Cut-off read from the data, not from the text of the source: active = activity change below about -60%; inconclusive = no clear call, values can overlap the other calls; inactive = above about -39%.

Assay: qHTS Assay for inhibitors of the human cytomegalovirus (HCMV)
Conditions: HFF cells, HCMV-luciferase reporter, 72 h; at 57.5 µM; active compounds read low
How it was run: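 Two compound doses tested in HFFs infected with HCMV-luciferase, MOI 1 PFU/cell, 72 h at 37C. Lysate luminescence read with OneGlo; data normalized against buffer-only and 10uM Salinomycin inhibitor controls.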
% is set by controls: 0 for no effect and ±100 for the full control effect.

| SMILES | activity change, negative = inhibition |
| --- | --- |
| CCCn1c2ccccc2c2cnn(CC(=O)NCCCOC(C)C)c(=O)c21 | -18.7% |
| COc1ccc(CCNC(=O)c2cc3cccc4c3n2CC(C)S4)c(OC)c1OC (stereo unspecified) | 0% |
| CCCn1ccc2c(OCC(=O)NCc3ccc(F)cc3)cccc2c1=O | 13.2% |
| Cc1ccc(C)c(Cn2c(C)c(CNCc3ccc(F)cc3)c(C(=O)O)c2C)c1 | 18.1% |
| Cc1ccc(NC2=NC(c3ccccc3)n3c(nc(C)cc3=O)N2)cc1 (stereo unspecified) | -12% |
| COc1cc(CN(C(=O)c2ccccc2Br)c2ccccn2)cc(OC)c1OC | -1.41% |
| CCCS(=O)(=O)N1CCN=C1SCc1cccc(F)c1 | -70.6% (active) |
| Cc1ccc(NC(=S)N(CCCN2CCCC2)Cc2cccn2Cc2ccc(Cl)cc2)cc1 | -72% (active) |
| CC(C)Oc1ccc(S(=O)(=O)N2CCOCC2)cc1NC(=O)C1CCCC1 | 36.7% |
| CCOc1ccc(-c2cn(S(=O)(=O)c3cccc4nsnc34)nc2N)cc1 | -29.7% |
| Cc1ccc(-c2cnc(C3CC3)o2)cc1S(=O)(=O)Nc1cccc(C)c1C | -35% |
| CCS(=O)(=O)c1nc(S(=O)(=O)c2ccc(C)cc2)c(NCc2ccc(Cl)cc2)s1 | -5.88% |
| O=C1N=C(N2CCOCC2)CS1 | -12.8% |
| COc1ccc(NC(=O)c2sc(=O)n(Cc3ccc(S(=O)(=O)N(C)C)cc3)c2C)cc1 | -0.573% |
| O=C(Cn1c(-c2cccs2)cc2ccccc21)NCCc1ccc(Cl)cc1 | -112% (active) |
| O=C(NCCCO)C(=O)Nc1c2c(nn1-c1ccccc1)CSC2 | -2.71% |
| CCOC(=O)c1[nH]c2c(c1-c1ccccc1)C(=O)CC(c1ccc(Cl)cc1)C2 (stereo unspecified) | -60.6% (active) |
| O=C(c1cc(C(=O)N2CCN(c3ccc(F)cc3)CC2)cc([N+](=O)[O-])c1)N1CCN(c2ccc(F)cc2)CC1 | -66.2% (active) |
| Cc1ccc(C(=O)Nc2ccc(OCc3cc(=O)n4c(C)csc4n3)cc2)cc1 | 13.5% |

| SMILES | activity change, negative = inhibition |
| --- | --- |
| O=C(CN1CCSc2ccccc21)N1CCN(c2ccccc2)CC1 | -1.62% |
| O=C1CCCCC1C(=O)c1ccccc1 (stereo unspecified) | 7.64% |
| O=C(Nc1ccc(-c2csc(Nc3cccc(C(F)(F)F)c3)n2)cc1)c1cccc(C(F)(F)F)c1 | -66.8% (active) |
| CCOC(=O)c1c(C)oc2nc(C)nc(N(CC(C)C)CC(C)C)c12 | -31.4% |
| c1c2c(cc3sc(N4CCCCC4)nc13)OCCO2 | -64.2% (active) |
| CCn1nc(C(=O)Nc2ccc(N3CCOCC3)cc2)c2ccccc2c1=O | -3.67% |
| CCn1c(=O)c2cc(C(=O)Nc3cccc(C(C)=O)c3)sc2c2ccccc21 | 8.05% |
| O=[N+]([O-])c1ccc(NCCCO)c(C(F)(F)F)c1 | -8.02% |
| Cc1ccc(/C=N/NC(=O)C2=NNC(c3ccccc3)(c3ccccc3)C2)c(O)c1 | -93.6% (active) |
| Cc1cccc(N2CCN(C(=O)c3ccc4c(c3)CCN4S(=O)(=O)c3ccccc3)CC2)c1C | -25.8% |
| Cc1ncn2cc(-c3ccc(Cl)cc3Cl)[nH]c(=O)c12 | -32.3% |
| Cc1ccccc1NC(=O)Cn1c(=O)n(CCCCC(=O)NCc2ccccc2Cl)c(=O)c2ccccc21 | 0.203% |
| O=C(COc1ccc(Cl)cc1)Nc1ccccc1OCc1cc(=O)n2ccccc2n1 | 47.7% |
| CCOCCCNC(=O)c1ccc2nc(CCc3ccccc3)oc2c1 | 18.3% |
| CC1(C(=O)NS(=O)(=O)c2cccs2)CCN1C(=O)Cc1ccc(-c2ccccc2)cc1 (stereo unspecified) | -1.93% |
| O=C1CC(c2ccc(F)cc2F)c2cc3c(cc2N1)OCO3 (stereo unspecified) | -1.6% |
| Cn1c(=O)n(C)c(=O)n(CC(=O)N2CCCCC2)c1=O | 32.3% |
| COc1ccc(-n2nc3c(c2NC(=O)Cc2cccc(C)c2)CS(=O)C3)cc1 (stereo unspecified) | 0.139% |
| CN(C)c1cc[n+](Cc2ccccc2)cc1 | -86.3% (active) |

| SMILES | activity change, negative = inhibition |
| --- | --- |
| O=C(COc1ccc2ccc(=O)oc2c1)NCC(O)c1ccccc1 (stereo unspecified) | -6.86% |
| CCOc1ccc2nc(N3CCCC(C(=O)Nc4cc(C)ccc4C)C3)sc2c1 (stereo unspecified) | 69.3% |
| O=C(NC(=O)N1CCSCC1)c1c(Cl)cccc1Cl | 7.68% |
| Cc1[nH]c2ccccc2c1C(=O)C(C)Sc1nnc(C2CC2)o1 (stereo unspecified) | 0% |
| Cc1cc2n(n1)C(c1cc(C(C)(C)C)c(O)cc1O)Nc1ccccc1-2 (stereo unspecified) | -23.1% |
| Cc1ccc2nc(CN3CCN(S(=O)(=O)c4ccc(C)c(C)c4)CC3)oc2c1 | 1.05% |
| COC(=O)CCNc1ccc2c(c1)OCCO2 | -79.1% (active) |
| COc1ccc(NC(=O)c2ccc3nc(CCc4ccccc4)oc3c2)c(OC)c1 | 15.1% |
| CSCC[C@H](NC(=O)NCCc1ccc(F)cc1)C(=O)O | -21.4% |
| Fc1ccc(-c2nc(Nc3cccc(Cl)c3)nc3c2COc2ccccc2-3)cc1 | -30.5% |
| Cc1ccc(CNC(=O)CSC2=Nc3ccccc3C3=NC(C)C(=O)N23)cc1 (stereo unspecified) | -13.2% |
| Cc1ccc(-c2nn(CCC(=O)Nc3ccc(Cl)c(Cl)c3)c(=O)c3ccccc23)cc1 | -16.5% |
| CCOc1ccc(C(=O)c2cn(Cc3ccc(F)cc3)c3ccc(F)cc3c2=O)cc1 | -1.76% |
| CCOc1ccc(CNC(=O)c2ccc(CS(=O)c3ccccc3)o2)cc1 (stereo unspecified) | -3.55% |
| Cc1cc(C)cc(NC(=O)CCCc2nc(-c3ccccc3Cl)no2)c1 | -10.6% |
| CN(c1cccc(NC(=O)Nc2ccc(Cl)cc2)c1)S(C)(=O)=O | -81.1% (active) |
| Cc1ccc(C(=O)OCC(=O)Nc2ccc(Cl)cn2)cc1S(=O)(=O)N1CCOCC1 | -11.7% |
| CC(C)(C)C1CCc2c(sc(NC(=O)c3ccccc3F)c2C(=O)N2CCCCC2)C1 (stereo unspecified) | -1.57% |
